Source: PubChem BioAssay (NCATS)
Records with an inconclusive call do not appear. Unmarked numbers belong to inactive results. The call rests on the fitted dose curve; in most records, active means well fitted inhibition curve with a large enough effect; inconclusive means small, poorly fitted or top-dose-only effect; inactive means no such curve, though single readings can be large or run the other way. Where a SMILES comes first, the peptide text is derived from it. [ ]: non-standard residue; d: D form. ξ: configuration not given here. ξPhe(βξ-Me) = CC(c1ccccc1)C(N)C(=O)O; GABA = NCCCC(=O)O

tested on: Zika virus NS2B-NS3 protease (linked construct); test: Primary screen NINDS Rhodamine qHTS for Zika virus inhibitors (AID 1347160); conditions: purified NS2B-NS3 protease, Rhodamine110 substrate fluorescence; series mostly up to 57.1 µM; activity change, negative = inhibition: at the top concentration; further: nearly all actives have a fitted effect of over 55% in size
How it was run: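 Purified linked NS2B-NS3 protease (NS2B hydrophilic domain joined to NS3 protease by flexible linker), 25 nM in 10 mM Tris-HCl pH 8.0, 0.01% Tween 20. Compounds titrated, 15 min preincubation at room temperature; 1.5 microM Rhodamine110 substrate, FITC fluorescence change over 15 min.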
On the % scale 0 is the no-effect control and ±100 the full control effect.

First: CC1(C)O[C@]23C[C@H]1C[C@H](OC(=O)c1ccoc1)[C@]2(C)[C@@H](OC(=O)c1ccoc1)CCC3(C)O (some centres not stated)
Second: CC1CC(O)C2(C)C(C(=O)O)=CCCC2C1(C)CCc1ccoc1 (configuration not stated)
The “activity change, negative = inhibition” value of the first is higher: 3.55% [at 33.1 µM] for the first, -17.6% [at 33.1 µM] for the second.

Compared with COc1cc(C(O)C(CO)Oc2ccc(CCCO[C@@H]3O[C@@H](C)[C@H](O)[C@@H](O)[C@H]3O)cc2OC)ccc1O (some centres not stated), C=CC1(C)CC(OC(=O)C(=C)C(O)COC(C)=O)C(C(=C)C(=O)OC)C(O)C1C(=C)CO (configuration not stated) is higher in “activity change, negative = inhibition” value: -23.8% [at 33.1 µM] for the first, 30.7% [at 33.1 µM] for the second.

Compared with C=C1C2=CC(O)C(C)C1(C)CC/C(C)=C/CCC1(C)OC1C2=O (configuration not stated), C=C1CCC2C(OC(=O)C2(O)COC(C)=O)C2C(=C)C(O)CC12 (configuration not stated) is lower in “activity change, negative = inhibition” value: 1.72% [at 33.1 µM] for the first, -5.88% [at 33.1 µM] for the second.

Compared with CNC(=O)O[C@H]1COc2ccc(N3CCN(C4COC4)CC3)cc2[C@@H]1NC(=O)c1ccc(F)cc1, CC1(C)CC(=O)N(CCCCN2CCN(c3ncccn3)CC2)C(=O)C1 is lower in “activity change, negative = inhibition” value: 34.1% for the first, 16.4% for the second.

Compared with CC(C#N)C(C)O[C@@H]1O[C@H](CO)[C@@H](O)[C@H](O)[C@H]1O (some centres not stated), COc1ccccc1[C@@H]1C2=C(CC(C)(C)CC2=O)Nc2n[nH]c(C(F)(F)F)c21 is higher in “activity change, negative = inhibition” value: -22.9% for the first, -20.9% for the second.

Going from CC(C)CC1NC(=O)C(C(C)c2ccccc2)NC(=O)C(C(C)C)NC(=O)C(C)NC(=O)CCCNC(=O)C(Cc2c[nH]c3ccccc23)NC(=O)C(C)NC1=O (stereo not drawn) (cyclo([GABA]AV[ξPhe(βξ-Me)]LAW); configuration not given here) to CCC(C)/C=C(C)/C=C/C1=CC2=C(Cl)C(=O)C(C)(OC(C)=O)C(=O)C2=CN1C1CCCCN(C(CCC(N)=O)C(=O)O)C1=O (configuration not stated), the “activity change, negative = inhibition” value falls from -18% [at 15.1 µM] to -18.7% [at 15.1 µM].
